In PubChem BioAssay (EPA / NIEHS):
Activity calls are given as the source filed them. How the source made its calls: active means hit-call score of the fitted dose curve at least 0.9, where 1 is the maximum; inactive means score below 0.9.

Tests used:
Details in all cases: mRNA level, 48 h; actives raise or lower the signal
CYP2E1 (gene 1571) = assay: LTEA_HepaRG_CYP2E1: Life Technologies and Expression Analysis (LTEA) Assay for CYP2E1 using HepaRG (AID 2283485)
How it was run: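 CYP2E1 transcript measured by Fluidigm qRT-PCR against three housekeeping genes in human HepaRG cells treated 48 h (top 100 uM, half-log steps, 0.5% DMSO vehicle). Gain or loss fitted relative to DMSO baseline.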

CYP4A11 (gene 1579) = assay: LTEA_HepaRG_CYP4A11: Life Technologies and Expression Analysis (LTEA) Assay for CYP4A11 using HepaRG (AID 2283486)
How it was run: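 Differentiated HepaRG cells, serum-free induction medium, exposed 48 h in duplicate to 8-point half-log series from 100 uM in 0.5% DMSO. CYP4A11 mRNA measured by qRT-PCR, normalized to ACTB, GAPDH, POLR2A; bidirectional fit versus DMSO.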

[1] = read-out: Cytochrome P450 3A4 (Homo sapiens) (UniProt P08684); assay: LTEA_HepaRG_CYP3A4: Life Technologies and Expression Analysis (LTEA) Assay for CYP3A4 using HepaRG (AID 2283487)
How it was run: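 Differentiated HepaRG cells, plated 48 h, then dosed 48 h in serum-free induction medium with 0.5% DMSO, 8 half-log concentrations up to 100 uM, duplicate. CYP3A4 mRNA by qRT-PCR, normalized to ACTB/GAPDH/POLR2A; bidirectional fit versus DMSO.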

[2] = read-out: DNA damage-inducible transcript 3 (DDIT3), DDIT3 (gene 1649); assay: LTEA_HepaRG_DDIT3: Life Technologies and Expression Analysis (LTEA) Assay for DNA damage-inducible transcript 3 (DDIT3) using HepaRG (AID 2283488)
How it was run: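 DDIT3 transcript was quantified by qRT-PCR with ACTB/GAPDH/POLR2A normalization after 48 h chemical treatment of differentiated HepaRG cells in 0.5% DMSO. Dosing was eight-point, half-log, top 100 uM, duplicate wells. Curves fitted bidirectionally versus DMSO.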

[3] = read-out: Pro-epidermal growth factor (Homo sapiens) (UniProt P01133); assay: LTEA_HepaRG_EGF: Life Technologies and Expression Analysis (LTEA) Assay for Epidermal growth factor (EGF) using HepaRG (AID 2283489)
How it was run: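 Differentiated human HepaRG cells, plated 48 h then switched to serum-free induction medium, were exposed for 48 h to test chemicals (8-point half-log series, top 100 uM, 0.5% DMSO). EGF mRNA was quantified by qRT-PCR, normalized to ACTB, GAPDH, POLR2A.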

[4] = read-out: Ezrin (EZR), EZR (gene 7430); assay: LTEA_HepaRG_EZR: Life Technologies and Expression Analysis (LTEA) Assay for Ezrin (EZR) using HepaRG (AID 2283491)
How it was run: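 EZR transcript levels came from Fluidigm qRT-PCR and were normalized to three housekeeping genes after 48 h chemical exposure of HepaRG cells. Dosing used an 8-point half-log series with a 100 uM top concentration in 0.5% DMSO, tested in duplicate; both directions were fitted versus vehicle.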

[5] = read-out: Cytochrome P450 3A7 (Homo sapiens) (UniProt P24462); assay: LTEA_HepaRG_CYP3A7: Life Technologies and Expression Analysis (LTEA) Assay for CYP3A7 using HepaRG (AID 2283492)
Method: LTEA_HepaRG is a cell based, multiplexed-readout assay that uses HepaRG, a human liver cell line, with measurements taken at 48 hours after chemical dosing on a 96-well plate.LTEA_HepaRG_CYP3A7 is one of 102 assay component(s) measured in the LTEA HepaRG cell culture assay. It is a marker of NR mediated metabolism/Undifferentiated hepatocyte.Data from the assay component LTEA_HepaRG_CYP3A7 was analyzed into 1 endpoint. This assay endpoint, LTEA_HepaRG_CYP3A7, was analyzed with bidirectional fitting relative to DMSO as the negative control and baseline of activity. Using a type of inducible reporter, measures of mRNA induction for gain or loss-of-signal activity can be used to understand regulation of transcription factor activity. To generalize the intended target to other relatable targets, this assay endpoint is annotated to the cyp intended target family, where the subfamily is xenobiotic metabolism.
A total of 1060 chemcials from the ToxCast library were tested in eight-point concentration-response experiments. Cell culture and cytotoxicity assays were conducted at Thermo Fisher Scientific's Custom Services facility (Madison, WI). […] Fluidigm's 96.96 Dynamic ArrayTM (Fluidigm, Amsterdam, the Netherlands) technology was used for gene expression analyses by quantitative reverse transcription polymerase chain reaction (qRT-PCR, performed by Quintiles/Expression Analysis, Durham, NC)89. […]

CYP3A5 (gene 1577) = assay: LTEA_HepaRG_CYP3A5: Life Technologies and Expression Analysis (LTEA) Assay for CYP3A5 using HepaRG (AID 2283493)
How it was run: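 mRNA levels were quantified by qRT-PCR on Fluidigm arrays and normalized to three housekeeping genes. Differentiated HepaRG cells received 48 h exposure (top 100 uM, half-log steps, 0.5% DMSO vehicle, duplicate); bidirectional fitting versus DMSO.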

[6] = read-out: Fatty Acid-Binding Protein 1 (FABP1), FABP1 (gene 2168); assay: LTEA_HepaRG_FABP1: Life Technologies and Expression Analysis (LTEA) Assay for Fatty Acid-Binding Protein 1 (FABP1) using HepaRG (AID 2283494)
How it was run: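 qRT-PCR readout of FABP1 transcript (normalized to three housekeeping genes) after 48 h chemical exposure of HepaRG cells; eight concentrations, half-log steps, max 100 uM, 0.5% DMSO vehicle; gain or loss fitted relative to DMSO baseline.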

[7] = read-out: Cytochrome P450 4A22 (Homo sapiens) (UniProt Q5TCH4); assay: LTEA_HepaRG_CYP4A22: Life Technologies and Expression Analysis (LTEA) Assay for Cytochrome P450 4A22 (CYP4A22) using HepaRG (AID 2283495)
How it was run: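 qRT-PCR of CYP4A22 mRNA (Fluidigm TaqMan, normalized to three housekeeping genes) after 48 h chemical exposure of HepaRG cells; 8-point half-log series, top 100 uM, 0.5% DMSO vehicle. Bidirectional curve fitting vs DMSO baseline.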

Measured: outcome

Cytochrome P450 3A7 (Homo sapiens), sequence (P24462 whole entry, looked up): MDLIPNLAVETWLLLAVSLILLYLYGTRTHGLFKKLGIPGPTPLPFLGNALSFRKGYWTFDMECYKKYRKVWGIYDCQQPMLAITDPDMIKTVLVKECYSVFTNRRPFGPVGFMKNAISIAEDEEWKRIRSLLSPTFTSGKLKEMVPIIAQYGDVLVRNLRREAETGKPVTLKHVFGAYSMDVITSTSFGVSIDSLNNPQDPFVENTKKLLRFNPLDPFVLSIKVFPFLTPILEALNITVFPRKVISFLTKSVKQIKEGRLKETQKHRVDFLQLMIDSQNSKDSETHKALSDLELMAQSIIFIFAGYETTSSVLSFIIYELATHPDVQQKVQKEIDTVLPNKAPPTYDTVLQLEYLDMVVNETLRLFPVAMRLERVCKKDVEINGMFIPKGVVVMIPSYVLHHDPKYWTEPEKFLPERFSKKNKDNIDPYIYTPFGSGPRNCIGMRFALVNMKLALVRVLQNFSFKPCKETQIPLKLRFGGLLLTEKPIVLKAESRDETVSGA
Cytochrome P450 3A4 (Homo sapiens), sequence (P08684 whole entry, looked up): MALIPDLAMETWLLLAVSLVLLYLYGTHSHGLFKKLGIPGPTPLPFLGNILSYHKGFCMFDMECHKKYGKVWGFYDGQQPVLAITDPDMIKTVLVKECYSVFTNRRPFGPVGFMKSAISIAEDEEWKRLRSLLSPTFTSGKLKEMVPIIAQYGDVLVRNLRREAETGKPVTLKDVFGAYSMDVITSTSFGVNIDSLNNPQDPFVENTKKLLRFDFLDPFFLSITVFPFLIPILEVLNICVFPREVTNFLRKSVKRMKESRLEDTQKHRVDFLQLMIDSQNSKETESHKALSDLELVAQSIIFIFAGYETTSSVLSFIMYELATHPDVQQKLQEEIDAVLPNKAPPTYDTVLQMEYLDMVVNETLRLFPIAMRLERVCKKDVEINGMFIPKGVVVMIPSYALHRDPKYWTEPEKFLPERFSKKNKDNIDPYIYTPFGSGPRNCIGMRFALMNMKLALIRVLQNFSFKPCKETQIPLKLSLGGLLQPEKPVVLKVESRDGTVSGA

O=C(O)c1ccc([N+](=O)[O-])cc1
inactive: CYP2E1 (gene 1571) | CYP4A11 (gene 1579) | [1] | [2] | [3] | [4] | [5] | CYP3A5 (gene 1577) | [6] | [7]
